This passage reports growth results from PubChem BioAssay (NCI).

About 83,000 compounds went through this panel and 20% of them were active in at least one assay; those are over-represented in the sample as a whole.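 The endpoint reported here, percent growth, reads 100 for growth as untreated, 0 for no net growth and -100 for all cells dead.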 Unmarked numbers belong to inactive results. Activity calls are given as the source filed them. Rule for the calls: active = growth percent below 10; inactive = the rest.

Test systems include DU-145 prostate; MDA-MB-231 breast; RXF 393 renal; SF-268 CNS; SF-295 CNS; SF-539 CNS; UACC-257 melanoma; M14 melanoma; HCT-15 colon; HT29 colon; SNB-75 CNS; SNB-19 CNS; U251 CNS; PC-3 prostate; SK-MEL-5 melanoma; UACC-62 melanoma; LOX IMVI melanoma; SK-MEL-28 melanoma; K-562 leukemia.
What all share (test): NCI-60 one-dose screen, 48 h (100 = growth as untreated, 0 = no growth, -100 = all killed)
Settings in all cases: 10 µM

With `O=C(NNc1nc(N2CCCC2)nc(N2CCCC2)n1)c1ccccc1`, the growth in the assay with DU-145 prostate is 107%; with MDA-MB-231 breast it was 100%; in the assay on RXF 393 renal, 116%; in the assay with SF-268 CNS it was 106%; in the assay on SF-295 CNS, 128%; in the assay with SF-539 CNS, 113%. Moreover, the growth is 96.6% in the assay on UACC-257 melanoma; 132% in the assay with M14 melanoma; 108% in the assay with HCT-15 colon; 102% in the assay on HT29 colon; 88.7% in the assay with SNB-75 CNS; 99.6% with SNB-19 CNS. Besides, the growth in the assay on U251 CNS is 98.5%; with PC-3 prostate, 101%; with SK-MEL-5 melanoma it was 110%; with UACC-62 melanoma, 99.3%; in the assay with LOX IMVI melanoma it was 110%; in the assay with SK-MEL-28 melanoma, 106%.
Take `COc1cc(/C=C/C(=O)c2cc(-c3ccccc3)ccc2O)cc(OC)c1OC`: the growth in the assay on DU-145 prostate is 91%; in the assay with K-562 leukemia, 34%; in the assay on MDA-MB-231 breast it was 71%; in the assay on RXF 393 renal, 97.8%; in the assay with SF-268 CNS, 83.2%; in the assay with SF-295 CNS it was 74.6%. Besides, the growth in the assay on SF-539 CNS is 80.2%; in the assay on UACC-257 melanoma, 69.9%; with M14 melanoma, 96.7%; with HCT-15 colon, 70%; in the assay with HT29 colon, 82.4%; with SNB-75 CNS, 93.1%. Further, the growth with SNB-19 CNS was 93.3%; with U251 CNS it was 75.7%; with SK-MEL-5 melanoma, 51.8%; in the assay on UACC-62 melanoma, 58.8%; with LOX IMVI melanoma, 52.6%; in the assay on SK-MEL-28 melanoma, 98.1%.
As for `CC(C)/C(=N/O)c1ccccc1`, the growth is 114% in the assay on DU-145 prostate; 104% in the assay on K-562 leukemia; 99.8% in the assay with MDA-MB-231 breast; 121% with RXF 393 renal; 112% in the assay with SF-268 CNS; 103% with SF-295 CNS. The growth was 94.6% with SF-539 CNS; 109% in the assay with UACC-257 melanoma; 109% in the assay on M14 melanoma; 97.4% in the assay on HT29 colon; 94.5% in the assay on SNB-75 CNS; 102% with SNB-19 CNS. In addition, the growth in the assay on U251 CNS is 112%; in the assay with PC-3 prostate it was 102%; in the assay with SK-MEL-5 melanoma it was 104%; with UACC-62 melanoma, 107%; in the assay with LOX IMVI melanoma, 94.5%; in the assay on SK-MEL-28 melanoma, 113%.
With `O=C1c2cc(Cl)ccc2-c2c(O)cc(Cl)cc21`, the growth in the assay on DU-145 prostate was 98.8%; with K-562 leukemia, 57.2%; with MDA-MB-231 breast, 79.2%; with RXF 393 renal, 68.8%; with SF-268 CNS, 86.1%; in the assay on SF-295 CNS it was 99.1%. Also, the growth with SF-539 CNS was 80.7%; in the assay on UACC-257 melanoma it was 105%; with M14 melanoma, 91.8%; with HT29 colon it was 95.1%; with SNB-75 CNS, 81.2%; in the assay with SNB-19 CNS it was 59.8%. The growth in the assay with U251 CNS is 55.5%; with PC-3 prostate it was 78%; in the assay on SK-MEL-5 melanoma, 53%; in the assay on UACC-62 melanoma it was 85%; in the assay on LOX IMVI melanoma, 52%; in the assay with SK-MEL-28 melanoma, 106%.
As to `CCOc1nc(-c2ccccc2)cc2c(O)c(C(=O)NC(C)C)[nH]c(=O)c12`, the growth with DU-145 prostate was 107%; in the assay on K-562 leukemia, 95%; with MDA-MB-231 breast, 106%; in the assay on RXF 393 renal, 78.1%; with SF-268 CNS it was 105%; in the assay on SF-295 CNS, 89.9%. In addition, the growth with SF-539 CNS is 99.3%; in the assay on UACC-257 melanoma, 84.8%; in the assay on M14 melanoma, 101%; in the assay on HCT-15 colon, 99.7%; with SNB-75 CNS, 103%; with SNB-19 CNS, 96.9%. Moreover, the growth with U251 CNS was 99.8%; in the assay with PC-3 prostate, 46.4%; with SK-MEL-5 melanoma, 99.5%; with UACC-62 melanoma, 105%; in the assay on LOX IMVI melanoma it was 97.6%; with SK-MEL-28 melanoma, 89.7%.
Consider `CC[C@@]1(C(N)=O)CC2C=CC1C2` (stereo not given in full), for which the growth in the assay with DU-145 prostate is 113%; in the assay on K-562 leukemia it was 92.6%; in the assay with MDA-MB-231 breast, 109%; in the assay on RXF 393 renal it was 112%; in the assay with SF-268 CNS it was 119%; in the assay on SF-295 CNS, 110%. Moreover, the growth is 111% with SF-539 CNS; 118% in the assay with UACC-257 melanoma; 102% with M14 melanoma; 116% with HCT-15 colon; 106% with HT29 colon; 92.4% in the assay with SNB-75 CNS. Also, the growth is 107% with SNB-19 CNS; 113% in the assay with U251 CNS; 93.1% in the assay on PC-3 prostate; 106% in the assay with SK-MEL-5 melanoma; 107% in the assay on UACC-62 melanoma; 105% with LOX IMVI melanoma. The growth in the assay on SK-MEL-28 melanoma is 112%.
With `CCSc1nc2c([nH]1)c(=O)n(C)c(=S)n2C`, the growth is 112% in the assay on DU-145 prostate; 115% in the assay on K-562 leukemia; 116% with MDA-MB-231 breast; 117% in the assay with RXF 393 renal; 106% with SF-268 CNS; 114% in the assay on SF-295 CNS. For the same compound, the growth with SF-539 CNS is 97.9%; with UACC-257 melanoma, 108%; with M14 melanoma, 109%; in the assay on HCT-15 colon it was 105%; in the assay with SNB-75 CNS it was 126%; in the assay with SNB-19 CNS, 109%. Also, the growth is 105% in the assay on U251 CNS; 101% with PC-3 prostate; 119% in the assay with SK-MEL-5 melanoma; 105% with UACC-62 melanoma; 96.9% in the assay with LOX IMVI melanoma; 128% in the assay with SK-MEL-28 melanoma.
Turning to `COc1ccc(Cn2cc3c(c2-c2cc(OC)c(OC)c(OC)c2)CCc2cnoc2-3)cc1N`, the growth in the assay with DU-145 prostate is 1.73% (active); with K-562 leukemia, 15%; in the assay with MDA-MB-231 breast, 19.5%; in the assay on RXF 393 renal, 35%; with SF-268 CNS it was 15.4%; in the assay on SF-295 CNS, -16.9% (active). Besides, the growth in the assay on SF-539 CNS is 5.21% (active); with UACC-257 melanoma, 65.9%; in the assay with M14 melanoma it was 6.22% (active); in the assay with HCT-15 colon it was 17.5%; with SNB-75 CNS it was 50.5%; with SNB-19 CNS, 44.6%. Also, the growth in the assay on U251 CNS was 23.2%; with PC-3 prostate, 31.1%; with SK-MEL-5 melanoma it was -17.9% (active); in the assay with UACC-62 melanoma it was 50.5%; with LOX IMVI melanoma, 18.7%; in the assay on SK-MEL-28 melanoma it was 62%.
